Results filed as inconclusive are left out. A number with no mark means an inactive call. Calls come from the whole dose curve; as a rule, active = well fitted curve in either direction with a large enough effect (not every such curve was filed as active); inconclusive = small, poorly fitted or top-dose-only effect, or another doubt; inactive = flat fitted curve, though single readings scatter.
% is set by controls: 0 for no effect and ±100 for the full control effect.

The assay can be described thus: Stat Signaling Pathway (AID 446).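 Note: ME-180 cervical cancer cells given 40 pM IL-6 alongside compound.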 The note with it: ME-180 (cervical carcinoma) SIE beta-lactamase reporter, IL-6 stimulated, 5 h; at 7.69 µM (top of the series) unless noted. As to the method:
NCGC Assay Overview: The IL-6/STAT signaling pathway was assayed in ME-180 cervical carcinoma cells by a beta-lactamase reporter gene controlled by a STAT Inducible Element (SIE). This reporter is induced by IL-6 at 40 pM AC50 and inhibited by the pan JAK inhibitor, 2-(1,1-Dimethylethyl)-9-fluoro-3,6-dihydro-7H-benz[h]-imidaz[4,5-f]isoquinolin-7-one, at approximately 10 nM AC50. Plated cells were incubated overnight and on the following day, stimulated with 40 pM IL-6 for 5 hrs. The assay was screened at the AC50 of IL-6 activation to identify both inhibitors and activators of IL-6/STAT signaling.
NCGC Assay Protocol Summary: Cells were trypsinized, washed in assay medium (AM, OPTI MEM with 0.5% fetal bovine serum, 0.1 mM nonessential amino acids, 1 mM sodium pyruvate, 10mM HEPES pH 7.3, 100U/ml penicillin, and 100 ug/ml streptomycin) and suspended at 6 x 10e5/ml in AM. Approximately […] cells in 5 uL/well was dispensed into 1536 well plates and the cells were incubated overnight at 37 C. 23 nL of compound were delivered by a pin tool and 1 uL of IL-6 (40 pM final concentration in AM) was added. After centrifugation at 1000 rpm for less than a minute, plates were incubated at 37C for 5 hrs. One uL of detector mix (LiveBLAzerTM, Invitrogen) was added, the plates incubated at room temperature for 2.5 hrs, and fluorescence intensity at 460 and 530 nm emission was measured at 405 nm excitation by an Envision (Perkin Elmer) or Safire II (Tecan). Data were normalized by GeneData to the controls for AC90 stimulation (300 pM IL-6) and to AC90 inhibition (125 nM Jak inhibitor, 40 pM IL-6 in AM).
As to `COCC(=O)N1CCC2(CC1)CCN(C(=O)Nc1ccc(OC)cc1)CC2`, the activity, negative = inhibition was -0.498%. The value for `COCCNc1cc(-c2ccccc2CN(C)C)ncn1` was 13.5%. For `CN(C)Cc1ccccc1-c1nc(NCc2cccs2)c2ccccc2n1` the value was 15.6%; for `O=C(c1ccco1)N1CCC[C@@]2(CCN(c3ccncc3)C2)C1`, 1.83%; for `CN(C)c1ccnc(-c2cccc(NS(C)(=O)=O)c2)n1`, 3.11%.

Take `COc1ccc(-c2nc3cnc(Oc4cccc(Cl)c4)nc3n(C3CC3)c2=O)cc1`: the activity, negative = inhibition was 15%.

Turning to `O=C(c1ccco1)N1CCC2(CC1)CN(c1ccccc1)C2`, the activity, negative = inhibition is -9.25%.

With `COc1ccccc1-c1ccc2ncnc(N3CCN(C)CC3)c2c1`, the activity, negative = inhibition was 2.98%. For `Cn1cccc1C(=O)N1CCC2(CC1)CN(C(=O)Nc1ccccc1)C2` the value was -5.03%; for `CCNc1ncc2nc(C)c(=O)n(C3CC3)c2n1`, -2.73%. With `O=C(Nc1ccccc1)N1CC2(CCN(C(=O)c3ccncc3)CC2)C1`, the activity, negative = inhibition was -1.5%. With `CS(=O)(=O)N1CCC2(CCCN(C(=O)Nc3ccccc3)C2)CC1`, the activity, negative = inhibition is 3.16%. For the compound `COc1cccc(-c2cncnc2Nc2ccc(F)cc2)c1`, the activity, negative = inhibition is -10.1%. As to `CCNc1ncc2ncc(=O)n(Cc3cccs3)c2n1`, the activity, negative = inhibition is -24.4%.

With `Cc1noc(C)c1C(=O)N1CCC[C@@]2(CCN(Cc3ccccc3)C2)C1`, the activity, negative = inhibition was 3.42%. For `O=C(c1csnn1)N1CCC2(CC1)CN(c1ccccc1)C2` the value was 4.17%. Consider `O=C(Oc1ccccc1)N1CCC[C@@]2(CCN(c3ncccn3)C2)C1`, for which the activity, negative = inhibition is 9%. In the case of `Cc1noc(C)c1-c1cc(NCc2cccnc2)ncn1`, the activity, negative = inhibition was 8.46%.

Take `O=C(c1csnn1)N1CCC2(CC1)CCN(c1ncccn1)CC2`: the activity, negative = inhibition was -5.07%. The value for `COc1ccc(CNc2ccnc(-c3ccc4c(c3)OCO4)n2)c(OC)c1` was -2.09%; that for `O=C(c1ccco1)N1CCC2(CC1)CN(Cc1cc(C(F)(F)F)cc(C(F)(F)F)c1)C2` was 2.41%. Consider `COCCNc1ncncc1-c1c(C)noc1C`, for which the activity, negative = inhibition is 0.118%. The value for `CC(=O)N1CCC[C@@]2(CCN(c3ncccn3)C2)C1` was -10.4%. The value for `CNc1cc(-c2c(C)noc2C)ncn1` was 27.1%; that for `CC(C)NC(=O)N1CCC2(CC1)CCN(C(=O)c1csnn1)CC2` was -6.49%.

`N=C1Sc2ccccc2C2=NCCCN12`: the activity, negative = inhibition was -18.9% [at 38 µM]. Consider `COC(=O)N1CCC[C@@]2(CCN(c3ccccn3)C2)C1`, for which the activity, negative = inhibition is 7.71%. On to `COc1ccc(Oc2ncc3nc(-c4ccc(OC)cc4)c(=O)n(C4CC4)c3n2)cc1`, for which the activity, negative = inhibition was -1.53%. As to `O=C(c1cnccn1)N1CCC2(CCCN(c3ccccc3)C2)CC1`, the activity, negative = inhibition was -11.6%. Consider `CN(C)c1ncc2nc(-c3cccs3)c(=O)n(CCC#N)c2n1`, for which the activity, negative = inhibition is 4.64%.

Take `Cn1cccc1C(=O)N1CCC[C@@]2(CCN(Cc3cc(C(F)(F)F)cc(C(F)(F)F)c3)C2)C1`: the activity, negative = inhibition is 8.87%. The value for `COc1cccc(-c2ccc3ncnc(NCc4cccs4)c3c2)c1` was -19.5%; that for `CC(=O)N1CCC2(CCN(Cc3nccs3)CC2)CC1` was 17%; that for `COc1ncc2nc(-c3cc(F)cc(F)c3)c(=O)n(C)c2n1` was -3.71%.

For the compound `Cc1cccc(CNc2ncnc3ccc(-c4cccc(C#N)c4)cc23)c1`, the activity, negative = inhibition was -6.66%.

`COc1ccccc1CN1CC[C@@]2(CCCN(C(=O)c3cccc(F)c3)C2)C1`: the activity, negative = inhibition is 10.2%. The value for `CN(C)c1ncnc2ccc(-c3ccccc3C#N)cc12` was 18.9%. The value for `O=C(c1ccco1)N1CCC2(CC1)CN(C(c1ccccc1)c1ccccc1)C2` was -4.65%; that for `O=C(c1ccco1)N1CCC[C@@]2(CCN(Cc3ccccc3)C2)C1` was -7.43%; that for `COc1ccc(Oc2ncc3nc(C)c(=O)n(-c4ccccc4)c3n2)cc1` was -5.69%.

Values taken from PubChem BioAssay (NCATS).
